Screens (PubChem)
The list is not random: actives were taken first. Their share in the collection is about 4%.
ERAP1 HTS inh = human ERAP1 aminopeptidase inhibitors, primary screen, biochemical, single point, plate reader | Endoplasmic reticulum aminopeptidase 1 (Homo sapiens), Q9NZ08 | recombinant ERAP1, Leu-AMC fluorescence, 60 min | inhibition, % at 10.7 µM | actives 0.15% (n = 340,000) | AID 652197, 2013;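 active means mean replicate inhibition of at least 30%, or all replicates individually reaching that 30% level; inactive means mean below 30% and not every replicate reaching it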;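 further: 0% = neutral control wells and 100% = L-leucinethiol positive control wells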
DENV2 CPE = inhibitors of DENV2 cytopathic effect, primary screen, cell-based, plate reader, single concentration; DENV2-infected cells, cytopathic effect rescue; actives 1.7% (n = 350,000); AID 651640, 2012; CPE inhibition, % at 9.99 µM; in the data active means CPE inhibition above about 20%, passing the limit was not always enough; inconclusive means no clear call, values can overlap the other calls; tested in BHK-21 cells;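 further: 0% = median of neutral control wells and 100% = median of positive control wells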
AF4-AF9 inh = inhibitors of AF4 peptide binding to AF9, primary screen, biochemical, AlphaScreen, biotin-AF4 peptide, FLAG-AF9, single point; inhibition, % at 10 µM; AID 651704, 2012; actives 0.47% (n = 350,000); Protein AF-9 (Homo sapiens), P42568;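 active means every replicate reaching a set inhibition limit, whatever the replicate mean, cut at about 25% in these data; inconclusive means mean inhibition reaches that limit but some replicates miss it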;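 further: 0% = plate neutral control median and 100% = total signal loss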
RAD52 anneal inh = RAD52 DNA annealing inhibitors, primary screen, biochemical, FRET, single point, set 2. inhibition, % at 18.7 µM. DNA repair protein RAD52 homolog (Homo sapiens), P43351. AID 651710, 2012. recombinant RAD52 DNA annealing, FRET fluorescence. actives 0.46% (n = 360,000);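 active means every replicate showing at least 50% inhibition; inconclusive means mean inhibition at least 50% but not in every replicate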
Target sequence (P43351 whole entry, looked up): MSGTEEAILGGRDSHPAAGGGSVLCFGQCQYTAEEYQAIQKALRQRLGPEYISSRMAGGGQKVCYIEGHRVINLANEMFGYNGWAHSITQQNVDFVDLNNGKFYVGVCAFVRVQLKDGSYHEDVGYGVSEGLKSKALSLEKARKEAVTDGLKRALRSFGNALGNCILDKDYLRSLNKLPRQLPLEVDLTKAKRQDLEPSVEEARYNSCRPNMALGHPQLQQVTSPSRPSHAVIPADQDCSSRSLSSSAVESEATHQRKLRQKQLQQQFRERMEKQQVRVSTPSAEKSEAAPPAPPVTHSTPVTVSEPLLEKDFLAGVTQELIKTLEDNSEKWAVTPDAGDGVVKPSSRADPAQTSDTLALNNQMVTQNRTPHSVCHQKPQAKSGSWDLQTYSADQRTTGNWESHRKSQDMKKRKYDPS
FGF22 binding = binders of human FGF22 protein, primary screen, FGF22 synaptogenesis inhibitor project, biophysical, thermal shift, single point; Fibroblast growth factor 22 (Homo sapiens), Q9HCT0; recombinant FGF22 thermal shift, SYPRO orange fluorescence; percent of sucrose octasulfate shift, DMSO zero; activity (Tm shift, normalised), % at 9.99 µM; actives 1.5% (n = 340,000);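 active means mean Tm shift, scaled 0 neutral to 100 positive control, at about 1.3% or above, every replicate too, limit read from the data; inconclusive means no clear call, values can overlap the other calls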
Target sequence (Q9HCT0 whole entry, looked up): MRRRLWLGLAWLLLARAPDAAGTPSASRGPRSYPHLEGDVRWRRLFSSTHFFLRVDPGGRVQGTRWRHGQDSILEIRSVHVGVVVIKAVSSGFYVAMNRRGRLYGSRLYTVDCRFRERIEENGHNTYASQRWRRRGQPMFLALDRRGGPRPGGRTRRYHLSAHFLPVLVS
* marks the source's active call; other numbers are inactive results; ? = inconclusive; / = no result shown; ! = not confirmed by another sample.

SMILES	ERAP1 HTS inh	DENV2 CPE	AF4-AF9 inh	RAD52 anneal inh	FGF22 binding
COc1ccc(S(=O)(=O)N(C)C[C@H]2Oc3ccc(NC(=O)CCCN(C)C)cc3C(=O)N([C@@H](C)CO)C[C@H]2C)cc1	1	33*	-1	-8	0
C[C@@H]1CN([C@@H](C)CO)C(=O)Cc2cc(NC(=O)CCCN(C)C)ccc2O[C@H]1CN(C)Cc1ccc(C(=O)Nc2ccccc2N)cc1	-1	8	31*	83*	0
C[C@@H]1CN([C@H](C)CO)C(=O)c2cccc(NC(=O)Nc3ccc4c(c3)OCO4)c2O[C@@H]1CN(C)Cc1ccc(C(F)(F)F)cc1	1	36*	3	7	-1
CC(C)NC(=O)NCC[C@H]1CC[C@@H](NS(=O)(=O)c2ccc(-c3ccccc3)cc2)[C@@H](CO)O1	-2	3	6	11	0
Nc1ccc(C(=O)Nc2ccc3nc(-c4ccncc4)[nH]c3c2)cc1	6	-3	-1	-9	44*
COc1cc(C)c(/C=C(\C#N)C(=O)Nc2cccc(C)c2)cc1C(C)C	2	2	0	-12	44*
CCCNC(=O)Nc1ccc2c(c1)OC[C@@H](C)N(C(=O)CC)C[C@@H](C)[C@@H](OC)CN(C)C2=O	0	8	-4	11	0
O=C(COC(=O)c1nc(Cl)ccc1Cl)c1ccc(Cl)s1	2	5	-7	-30	44*
O=C(c1ccccc1O)N1CCOCC1	-6	-6	12	-3	43*
O=c1c2c3c(sc2nc(NCCO)n1-c1ccccc1)CCCC3	-1	7	0	0	0
C[C@@H]1CN([C@H](C)CO)C(=O)Cc2cc(NC(=O)Cc3cn(C)c4ccccc34)ccc2O[C@H]1CN(C)Cc1ccc2c(c1)OCO2	0	51*	3	-40	0
Nc1[nH]c(C(=O)c2ccc(Br)cc2)c(-c2ccc(F)cc2)c1C(=O)NCCc1c[nH]c2ccccc12	-1	26*	/	17	0
Cc1ccc(-c2ccc([C@H]3[C@@H](CO)N4C(=O)CN(C(=O)c5cccnc5)C[C@H]34)cc2)cc1	-4	-3	-11	-5	0
C[C@H](NC(=O)C[C@H]1CC[C@@H](NC(=O)C2CC2)[C@@H](CO)O1)c1ccccc1	2	-2	0	-2	0
CCCNC(=O)Nc1ccc2c(c1)C(=O)N(C)C[C@H](OC)[C@H](C)CN(CCC)[C@H](C)CO2	1	-2	2	0	/
COc1ccc(S(=O)(=O)Nc2ccc3c(c2)C(=O)N([C@H](C)CO)C[C@@H](C)[C@@H](CN(C)C(=O)Cc2ccccc2)OCCCC[C@H](C)O3)cc1	-2	-1	-1	-16	-1
C[C@H]1CN([C@@H](C)CO)C(=O)c2cccc(NC(=O)c3ccncc3)c2O[C@H]1CN(C)Cc1ccc(C(F)(F)F)cc1	-2	24*	-1	-3	-1
CCN(C[C@H]1N[C@@](C)(C(=O)OC)[C@H]2C(=O)N(C)C(=O)[C@@H]12)C(=O)Nc1ccc(F)cc1	-2	-10	-1	-10	0
CO[C@@H]1CN(C)C(=O)c2ccc(NC(=O)C3CCC3)cc2OC[C@H](C)N(Cc2nccs2)C[C@H]1C	-3	27*	-1	7	0
COc1ccc2c3c(n(C)c2c1)[C@H](CO)N(C(=O)c1ccc(F)cc1)CC31CCN(CC2CCOCC2)CC1	-2	-10	3	14	0
O=c1c(-c2ccc(O)cc2)coc2cc(O)cc(O)c12	-2	2	2	8	0
CC1CCCC(C)N1C(=O)CSc1nnc(COc2cccc3cccnc23)o1 (stereo not given)	-4	/	-2	0	43*
O=C(C[C@@H]1CC[C@@H]2[C@H](COC[C@H](O)CN2Cc2ccccc2F)O1)N[C@H]1CCN(Cc2ccccc2)C1	0	-6	3	-9	0
C[C@H](NC(=O)C[C@@H]1C[C@@H]2c3cc(NC(=O)C4CCOCC4)ccc3O[C@@H]2[C@H](CO)O1)c1ccccc1	-2	1	-1	8	-1
CCOC(=O)[C@]12CCC=C1N(Cc1ccc(Cl)cc1Cl)C(=O)[C@H](CC(=O)NCc1cccc(C(F)(F)F)c1)C2	0	7	1	-7	1.4*
SMILES	ERAP1 HTS inh	DENV2 CPE	AF4-AF9 inh	RAD52 anneal inh	FGF22 binding
COc1ccc(S(=O)(=O)N(C)C[C@H]2Oc3c(NC(=O)C4CC4)cccc3C(=O)N([C@@H](C)CO)C[C@H]2C)cc1	-2	-4	-1	19	0
COC(=O)CCN(Cc1ccccc1)S(=O)(=O)c1ccccc1Br	1	2	-4	0	0
COc1cccc(NC(=O)Nc2ccc3c(c2)C(=O)N(C)C[C@H](OC)[C@H](C)CN(CC2CC2)[C@@H](C)CO3)c1	0	-4	7	45	0
CCCNC(=S)NNC(=O)c1cc(C2CC2)nc2ccccc12	0	25*	0	-21	0
C[C@@H]1CN([C@@H](C)CO)C(=O)Cc2cc(NC(=O)Nc3ccccc3)ccc2O[C@H]1CN(C)S(=O)(=O)c1cn(C)cn1	4	7	-1	-2	0
C[C@H](CO)N1C[C@H](C)[C@H](CN(C)C(=O)Nc2ccc3c(c2)OCO3)Oc2ncc(C#CCN(C)C)cc2C1=O	0	4	1	0	0
C[C@H](CO)N1C[C@H](C)[C@@H](CN(C)C(=O)Nc2ccccc2)Oc2ccc(NS(=O)(=O)c3ccc(Cl)cc3)cc2CC1=O	3	58*	-1	19	0
CNc1cc(-c2ccc(O)cc2C)ncn1	-1	29*	2	-9	0
O=C(c1ccc([N+](=O)[O-])cc1)N1CCSC1c1ccc(Cl)cc1 (stereo not given)	-3	-3	-1	-6	43*
O=[N+]([O-])c1ccc2nc(-c3ccccc3[N+](=O)[O-])[nH]c2c1	-3	2	0	-18	0
Cc1cc(C(=O)CN2C(=O)NC(C)(c3ccc(F)c(F)c3)C2=O)c(C)n1C1CC1 (stereo not given)	2	/	6	-129	0
Nc1ncnc2c1ncn2C1OC(C(=O)NC2CC2)C(O)C1O (stereo not given)	-1	-1	48*	-1	0
